In all, about 340,000 compounds went through this assay and about 3,300 (0.97%) were called active. Roughly 9% stayed inconclusive and do not appear here. Calls follow the shape of the dose curve; as a rule, active = well fitted inhibition curve with a large enough effect; inconclusive = small, poorly fitted or top-dose-only effect, or effect the other way; inactive = flat fitted curve, though single readings scatter. Some of the results follow.
Experiment: qHTS Assay for Modulators of miRNAs and/or Inhibitors of miR-21; also: nearly all actives have a fitted effect of over 55% in size
Details: HeLa miR-21-FLuc reporter, luciferase luminescence, 48 h; actives lower the signal
Text: MLSCN Grant: 1 R21 NS059478-01 Assay Provider: Qihong Huang, The Wistar Institute NCGC Assay Overview: MicroRNAs (miRNAs) are endogenously encoded small (~20-25 nucleotides), nonprotein-coding RNAs that are involved in post-transcriptional repression of target messenger RNAs (mRNAs) (Le and Hannon, 2004). Estimated to be involved in the regulation of 30% of all protein-coding mRNAs (Filipowicz et al., 2008), miRNAs play a significant role in many biological processes including cellular differentiation and tissue development (Ghildiyal and Zamore, 2009).
NCGC Assay Protocol Summary: Reagents: HeLa cells stably expressing firefly luciferase (FLuc) under the control of a CMV promoter (upstream) and a miR-21 binding sequence directly downstream of the gene. These cells endogenously express miR-21. Control compounds used were compound C3 (provided by collaborator), N6-phenyladenosine (MP Biomedicals, 0215379625), and DMSO. Assay Summary: 6uL of HeLa miR-21-FLuc cells in assay buffer (DMEM, Invitrogen #21063-029; 10% FBS, HyClone #SH30071.03) were dispensed at 2000cells/well (3.3 x 10^5 cells/mL) into Greiner solid-white TC-treated 1536-well plates using a Multidrop Combi (Thermo Fisher Scientific). Plates were incubated for one hour at 37 degree Celsius, 95% humidity, 5% CO2. These assay plates were then treated with 23nL of compound or DMSO using a Kalypsys pin tool, which allows for delivery of a 24-point titration of each compound to the assay plate, with a final compound concentration ranging from approximately 40uM to 5pM. Assay plates were then incubated for 48 hours. After incubation, plates were allowed to come to RT for one hour prior to delivery of 3uL of 3X luciferase detection reagent. After a 15 minute incubation to allow for cell lysis, luciferase activity was measured using a ViewLux CCD imager (PerkinElmer), with an average exposure time of 2-12 seconds. Keywords: NIH Roadmap, MLPCN, MLSMR, qHTS, miR-21, microRNA, firefly luciferase, FLuc.
Potency is read from the fitted curve at half-maximal effect.

Structure (SMILES)	Potency
CCOC(=O)/C=C(\C)N1N=C(c2ccccc2)CC1c1ccccc1 (stereo not drawn)	2.33 µM (active)
CC(C)(C)c1ccc(/C=C/C(=O)Nc2nncs2)cc1	0.369 µM (active)
Cc1ccccc1OCCSc1nnc(C)n1-c1ccccc1	14.7 µM (active)
COc1cc2ccccc2cc1C(=O)Nc1ccccc1C	3.29 µM (active)
Cc1ccc(N/C=C/C(=O)c2ccc(C)cc2)cc1	2.33 µM (active)
Cc1c(Br)c(C(=O)N2CCc3ccccc32)nn1C	5.21 µM (active)
CC(C)Nc1cc(C(C)(C)C)nc2c(-c3ccccc3)cnn12	6.56 µM (active)
C=CCn1c(C)csc1=Nc1ccc(C(C)=O)cc1	10.4 µM (active)
CCSc1ccccc1C(=O)Nc1ccc(-c2nc3ccccc3s2)c(O)c1	3.69 µM (active)
Nc1nc(-c2ccc(Cl)cc2)nnc1-c1ccc(Br)cc1	2.07 µM (active)
O=C(NCCC1=CCCCC1)c1cnc2n(c1=O)CCS2	6.56 µM (active)
CCOC(=O)N/N=C\C=C\c1ccc2c(c1)OCO2	7.36 µM (active)
C=COC(=O)CSc1nc(-c2cccs2)ccc1C#N	0.927 µM (active)
CCSc1cc(C)nc2c(-c3ccccc3)cnn12	0.656 µM (active)
O=c1cccccc1NN=C1CCCCCC1	3.29 µM (active)
O=C(NC1CCCC1)c1cc(-c2ccccc2Cl)on1	1.65 µM (active)
C/C(=C\C(=O)c1ccccc1)Nc1cccc(O)c1	4.65 µM (active)
Cc1ccc(-c2nc3cnccn3c2Nc2ccccc2)o1	16.5 µM (active)
COc1cc(/C=N/N(C)c2ccccc2)ccc1O	2.61 µM (active)
CN(C(=O)c1ccco1)c1nc(-c2ccccc2)cs1	1.85 µM (active)
O=C(NC1CCCC1)c1cc(-c2ccc(Cl)cc2)on1	1.65 µM (active)
Cn1cccc1C(=O)N/N=C/c1c(Cl)cccc1Cl	2.07 µM (active)
CCCC(=O)N1c2ccc(-c3csc(N)n3)cc2CC1C (stereo not drawn)	1.85 µM (active)
Cc1cc(CC(C)C)n(-c2nc3ccccc3c(=O)n2OCC(=O)N(C)C)n1	18.5 µM (active)
CSc1ccc(CNC(=O)c2ccc(NC(=O)c3nsc4ccccc34)cc2)cc1	0.585 µM (active)
Cc1ccc(C(=O)Cc2nnc(C)s2)cc1	4.14 µM (active)
CCC(CC)C(=O)Nc1nnc(S(=O)(=O)N2c3ccccc3CC2C)s1 (stereo not drawn)	2.61 µM (active)

Structure (SMILES)	Potency
COc1cc(C)ccc1OCc1cc(C(=O)N(C)CCCN2CCOCC2)no1	6.56 µM (active)
N/C(=N\OC(=O)Cc1cccs1)c1ccc(Br)cc1	16.5 µM (active)
O=C(CC1NCCc2ccccc21)Nc1cccc(Cl)c1 (stereo not drawn)	16.5 µM (active)
O=C(O)c1cc(N/N=C/c2c(O)ccc3ccccc23)ccc1Cl	2.07 µM (active)
COc1ccc(NC(=O)CCSc2ccc(F)cc2)cc1	7.36 µM (active)
Cc1ccc2cc(CCNC(=O)c3cccs3)c(=O)[nH]c2c1	4.14 µM (active)
Cc1sc(NC(=O)c2ccccc2F)c(CN2CCCCC2C)c1C (stereo not drawn)	2.07 µM (active)
COC(=O)CSc1nc2cc(OC)ccc2cc1C#N	0.233 µM (active)
O=C(O)c1ccc(N/N=C/C=C/c2ccccc2[N+](=O)[O-])cc1	4.65 µM (active)
Cc1ccc2nc(/C(C#N)=C/c3ccc(-c4ccc(C(=O)OC(C)C)cc4)o3)[nH]c2c1	4.14 µM (active)
O=C(COC(=O)C1CC1)Nc1ccc(N=Nc2ccccc2)cc1	1.85 µM (active)
N#Cc1c(/N=C/c2cccs2)sc2c1CCCCC2	0.464 µM (active)
CCN1CCN(Cc2ccc(NC(=O)Nc3ccccc3Cl)cc2)CC1	1.31 µM (active)
COCc1cc(C)nc2sc(C(=O)Nc3ccccc3F)c(N)c12	18.5 µM (active)
Nc1c(-c2nc(-c3cccs3)no2)nnn1-c1cccc(F)c1	0.208 µM (active)
O=C(OCc1ccccn1)c1ccc(COc2ccc3ccccc3c2)o1	6.56 µM (active)
O=C(Nc1ccccc1F)N1CCc2ccccc2C1	4.65 µM (active)
CCC(NC(=O)c1ccccc1NC(=O)c1ccc(OC)cc1)C(=O)N1CCCC1 (stereo not drawn)	6.56 µM (active)
Cc1ccc(-c2nnc(NC(=O)c3ccco3)s2)cc1	1.47 µM (active)
Cc1nnc(OCc2nc3ccccc3n2C)c2ccccc12	16.5 µM (active)
COC(=O)Nc1ccc2c(c1)ncn2C1CCCCC1	18.5 µM (active)
CCN(CC)CCCNC(=S)Nc1ccc(Br)cc1	2.93 µM (active)
Cc1ccc(C(=O)C(C)OC(=O)c2ccccc2[N+](=O)[O-])cc1 (stereo not drawn)	4.65 µM (active)
Cc1ccc2oc(C(=O)N(C)Cc3ccon3)c(C)c2c1	4.14 µM (active)
CCOC(=O)CSc1nc(N)c(C#N)cc1C#N	8.26 µM (active)
O=C1c2ccccc2C(=O)c2c1cccc2N1CCOCC1	11.7 µM (active)

Reference: PubChem BioAssay AID2289 (National Center for Advancing Translational Sciences (NCATS), 2010)
